# From PubChem BioAssay
# Active and inactive are the calls of the source.
# How the values were obtained:
# [1] = tested on: PRMT1 (protein arginine N-methyltransferase 1); test: small molecules binding arginine methyltransferase PRMT1 – biochemical, small-molecule microarray, 635 nm fluorescence, primary screen (AID 1088); details: higher = more signal;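 also: binding of Prmt1 protein to compounds spotted on small-molecule microarray slides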
# [2] = growth effects on S. cerevisiae YJM789 – YJM789 clinical isolate, OD600, 24 h, basal, primary screen (AID 1089); details: higher = more signal, called active from +8 up or from −8 down;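 also: growth of clinical yeast isolate S. cerevisiae YJM 789 seeded 1000 cells per well; test concentration not given here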
# [3] = S. pombe growth modifiers, basal conditions – strain 972, OD600, 24 h, no modulator, primary screen (AID 1090);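 also: basal condition with compound alone and no growth modifier present; test concentration not given here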; details: S. pombe 972 growth, higher = more signal, called active from +8 up or from −8 down
# [4] = budding yeast growth modifiers under rapamycin – strain BY4716, OD600, 96 h, primary screen (AID 1091); also: test concentration not given here; details: S. cerevisiae BY4716 + rapamycin, higher = more signal, called active from +8 up or from −8 down
# [5] = molecular target: Torsin-1A-interacting protein 2 (Homo sapiens) (UniProt Q8NFQ8); test: small molecules binding lysate-expressed LULL1 – cell lysate, human LULL1 lysate, 635/667 nm fluorescence, primary screen (AID 1092); details: small-molecule microarray, hLULL1 lysate binding, 635 nm fluorescence; higher = more signal;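 also: probe is lysate of COS7 cells overexpressing human LULL1; score merges per-feature 667 nm fluorescence with signal-to-noise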
# [6] = optical density change of DRC41 E. coli – strain DRC41, OD650, 24 h, E. coli filamentation project, primary screen (AID 1093);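 also: MC1000 strain lacking acrAB efflux and sulA so SOS filamentation is blocked; test concentration not given here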; details: E. coli DRC41 growth, higher = more signal, called active from +8 up or from −8 down
# [7] = probe aLefty2 binding to arrayed compounds – biochemical, biotinylated probe, 635/667 nm fluorescence, primary screen (AID 1094); details: small-molecule microarray, higher = more signal;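 also: score merges spot fluorescence near 667 nm with spot signal-to-noise ratio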
# [8] = tested on: Noggin (protein binding on small-molecule microarray); test: small molecules binding Noggin protein – biochemical, 635/667 nm fluorescence, primary screen (AID 1095); details: 635 nm fluorescence, higher = more signal;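 also: score merges 667 nm feature fluorescence with signal to noise over triplicate slides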
# [9] = molecular target: Neurogenic locus notch homolog protein 3 (Homo sapiens) (UniProt Q9UM47); test: small molecules binding NOTCH3 protein – biochemical, 635/667 nm fluorescence, primary screen (AID 1096); details: small-molecule microarray, 635 nm fluorescence, higher = more signal
# [10] = probe aEGFR binding to arrayed compounds – biochemical, biotinylated probe, 635/667 nm fluorescence, primary screen (AID 1097); details: small-molecule microarray, higher = more signal;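 also: probe is a biotinylated anti-EGFR antibody binding compounds printed on slides; score combines fluorescence near 667 nm and signal to noise of each spot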
# Sequence of Torsin-1A-interacting protein 2 (Homo sapiens) (Q8NFQ8 whole entry, looked up): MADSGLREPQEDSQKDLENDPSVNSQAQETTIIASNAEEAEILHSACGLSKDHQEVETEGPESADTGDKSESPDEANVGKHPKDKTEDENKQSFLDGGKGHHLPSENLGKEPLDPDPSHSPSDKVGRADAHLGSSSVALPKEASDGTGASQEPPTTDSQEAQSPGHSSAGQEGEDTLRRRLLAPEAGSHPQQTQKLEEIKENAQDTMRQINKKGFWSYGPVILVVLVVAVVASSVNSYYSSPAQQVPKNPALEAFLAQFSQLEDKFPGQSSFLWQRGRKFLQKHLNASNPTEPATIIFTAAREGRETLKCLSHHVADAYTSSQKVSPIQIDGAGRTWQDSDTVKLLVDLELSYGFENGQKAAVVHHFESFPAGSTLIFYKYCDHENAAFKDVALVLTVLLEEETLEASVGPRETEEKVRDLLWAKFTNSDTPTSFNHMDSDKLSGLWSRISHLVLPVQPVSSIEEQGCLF
# Sequence of Neurogenic locus notch homolog protein 3 (Homo sapiens) (Q9UM47 whole entry, looked up): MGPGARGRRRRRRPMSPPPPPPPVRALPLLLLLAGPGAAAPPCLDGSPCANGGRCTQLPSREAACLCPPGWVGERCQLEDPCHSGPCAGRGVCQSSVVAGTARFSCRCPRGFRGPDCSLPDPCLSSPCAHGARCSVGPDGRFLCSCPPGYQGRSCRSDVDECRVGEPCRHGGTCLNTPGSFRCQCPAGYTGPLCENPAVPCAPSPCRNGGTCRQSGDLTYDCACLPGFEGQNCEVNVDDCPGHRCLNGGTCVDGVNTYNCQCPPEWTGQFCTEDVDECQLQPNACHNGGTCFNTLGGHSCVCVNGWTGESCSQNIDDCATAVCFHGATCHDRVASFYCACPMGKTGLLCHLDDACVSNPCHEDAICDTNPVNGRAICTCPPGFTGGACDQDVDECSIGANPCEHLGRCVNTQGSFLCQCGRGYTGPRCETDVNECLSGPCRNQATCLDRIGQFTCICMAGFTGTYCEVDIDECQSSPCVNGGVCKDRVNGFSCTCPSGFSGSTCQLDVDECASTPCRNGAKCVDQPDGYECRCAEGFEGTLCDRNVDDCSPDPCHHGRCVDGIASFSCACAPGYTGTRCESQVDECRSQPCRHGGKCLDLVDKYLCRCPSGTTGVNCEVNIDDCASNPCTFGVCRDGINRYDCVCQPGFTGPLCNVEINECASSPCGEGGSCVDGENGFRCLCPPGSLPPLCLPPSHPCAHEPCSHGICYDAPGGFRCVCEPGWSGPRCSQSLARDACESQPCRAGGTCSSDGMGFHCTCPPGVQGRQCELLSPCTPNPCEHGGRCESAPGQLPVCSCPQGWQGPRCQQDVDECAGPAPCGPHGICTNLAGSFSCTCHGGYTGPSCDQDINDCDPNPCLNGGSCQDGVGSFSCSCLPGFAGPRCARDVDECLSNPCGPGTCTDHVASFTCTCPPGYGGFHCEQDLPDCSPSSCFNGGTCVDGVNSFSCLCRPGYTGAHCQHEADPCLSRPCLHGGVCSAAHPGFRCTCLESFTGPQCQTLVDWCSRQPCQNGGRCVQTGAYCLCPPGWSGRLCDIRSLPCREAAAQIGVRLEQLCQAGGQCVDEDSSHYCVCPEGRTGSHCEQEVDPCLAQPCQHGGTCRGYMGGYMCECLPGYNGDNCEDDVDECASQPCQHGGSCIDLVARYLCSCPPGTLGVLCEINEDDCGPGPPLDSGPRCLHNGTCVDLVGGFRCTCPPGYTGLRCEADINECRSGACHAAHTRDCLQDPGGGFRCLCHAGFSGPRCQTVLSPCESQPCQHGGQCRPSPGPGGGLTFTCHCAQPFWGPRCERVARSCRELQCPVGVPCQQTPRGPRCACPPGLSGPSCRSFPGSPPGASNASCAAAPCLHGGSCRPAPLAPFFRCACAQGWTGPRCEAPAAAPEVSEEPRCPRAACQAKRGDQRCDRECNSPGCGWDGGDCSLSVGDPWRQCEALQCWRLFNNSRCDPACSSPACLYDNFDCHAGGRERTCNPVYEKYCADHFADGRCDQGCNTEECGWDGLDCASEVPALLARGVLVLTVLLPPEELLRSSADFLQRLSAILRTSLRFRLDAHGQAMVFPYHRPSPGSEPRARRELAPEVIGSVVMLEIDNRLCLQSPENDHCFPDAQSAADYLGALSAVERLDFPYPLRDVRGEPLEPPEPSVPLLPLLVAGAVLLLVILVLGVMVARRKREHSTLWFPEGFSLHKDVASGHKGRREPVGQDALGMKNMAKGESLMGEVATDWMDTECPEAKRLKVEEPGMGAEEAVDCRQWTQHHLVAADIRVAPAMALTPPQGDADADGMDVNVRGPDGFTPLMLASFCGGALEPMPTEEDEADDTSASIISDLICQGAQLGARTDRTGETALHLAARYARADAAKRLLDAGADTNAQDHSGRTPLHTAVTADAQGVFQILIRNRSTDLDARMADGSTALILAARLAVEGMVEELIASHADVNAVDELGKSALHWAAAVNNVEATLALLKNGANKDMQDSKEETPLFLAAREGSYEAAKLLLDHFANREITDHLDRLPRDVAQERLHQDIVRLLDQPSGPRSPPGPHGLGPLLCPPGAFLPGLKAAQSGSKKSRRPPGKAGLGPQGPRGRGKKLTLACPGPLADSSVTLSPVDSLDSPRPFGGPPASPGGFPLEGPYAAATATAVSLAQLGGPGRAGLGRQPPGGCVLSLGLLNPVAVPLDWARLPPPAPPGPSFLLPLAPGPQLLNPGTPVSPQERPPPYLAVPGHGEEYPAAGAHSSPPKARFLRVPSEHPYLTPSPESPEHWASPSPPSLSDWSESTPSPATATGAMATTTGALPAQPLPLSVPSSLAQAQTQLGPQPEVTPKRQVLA
SMILES,composite z-score [1],z-score [2],z-score [3],z-score [4],composite z-score [5],z-score [6],composite z-score [7],composite z-score [8],composite z-score [9],composite z-score [10]
COC(=O)C1(Cc2ccccc2)C=C2C(=C(c3ccccc3)C(=O)C2C)CN1 (stereo not given),-1.24,-0.175 (inactive),-0.183 (inactive),0.269 (inactive),1.29,-0.749 (inactive),1.32,-1.58,0.885,1.29
CO[C@H]1O[C@H](CO)[C@@H](OC(=O)c2ccc(Br)cc2)[C@@H]2OC(=O)[C@@H](Cc3ccc4ccccc4c3)C/C=C/C[C@H](Cc3ccc4ccccc4c3)C(=O)O[C@@H]12,1.45,-2.76 (inactive),-2.35 (inactive),-0.842 (inactive),2.82,0.0001 (inactive),-0.0375,0.0104,0.478,-0.112
COc1ccc(CCNC(=O)[C@@]2(Sc3ccc(C)cc3)CC(=O)N(Cc3cc(C(F)(F)F)cc(C(F)(F)F)c3)[C@@H]2c2ccc(CO)cc2I)cc1,1.46,-2.62 (inactive),-3.09 (inactive),2.1 (inactive),1.94,0.152 (inactive),-0.0208,-0.299,-0.0768,-0.24
NC(=O)N1C(=O)C2C(C1=O)C1C=C(CCCO)C2C(c2cccs2)N1Cc1cc2c(cc1Br)OCO2 (stereo not given),0.0811,-1.75 (inactive),-0.498 (inactive),-1.79 (inactive),1.84,0.263 (inactive),-0.0362,0.0233,0.508,-0.0978
C[C@]1(C(=O)NC2CC2)c2ccccc2C(=O)N(Cc2ccc(OC(F)(F)F)cc2)[C@H]1c1ccc(CO)cc1,-0.613,-0.352 (inactive),-0.0814 (inactive),-0.439 (inactive),1.77,0.735 (inactive),-0.128,-0.221,-0.943,-0.169
COCC(=C=CC[C@H](O)c1ccc(OCCO)cc1)C[C@H](O)COCc1ccccc1,1.51,-1.49 (inactive),-1.44 (inactive),-0.885 (inactive),1.64,0.825 (inactive),-0.298,1.4,0.573,-0.02
C#CCNC(=O)[C@H](Cc1ccccc1)NC(=O)[C@@H](N=[N+]=[N-])C(C)C,0.911,-0.611 (inactive),0.139 (inactive),-0.229 (inactive),1.57,0.35 (inactive),-0.116,0.434,0.5,-0.071
C[C@H]1ON(c2ccc(C(=O)OC(C)(C)C)cc2)[C@@H](c2ccc(O)cc2)[C@@H]1C(=O)N1C(=O)OC[C@@H]1c1ccccc1,1.51,0.657 (inactive),-1.95 (inactive),31.6 (active),1.69,-0.661 (inactive),-0.33,0.819,1.05,-0.0315
COCCCNC(=O)[C@]1(CCC(=O)OC(C)(C)C)N=C(c2ccc(OCCCO)cc2)O[C@@H]1c1ccccc1,1.22,0.12 (inactive),1.06 (inactive),-0.302 (inactive),3.65,0.447 (inactive),0.629,-0.275,0.226,0.475
O=C1OCC=C[C@H]2OC34C=CCN(Cn5nnc6ccccc65)C(=O)[C@H]3N(CCCCCCO)C(=O)[C@@H]4[C@@H]12 (stereo not given in full),-0.184,-1.47 (inactive),-1.19 (inactive),-0.66 (inactive),1.29,-0.218 (inactive),-0.0356,-1.04,-0.0986,-0.195
CC(C)(C)OC(=O)CC[C@]1(C(=O)NCCN2CCOCC2)N=C(c2ccc(OCCCO)cc2)O[C@H]1c1ccccc1N=[N+]=[N-],1.49,-0.417 (inactive),-0.437 (inactive),-0.535 (inactive),3.38,0.102 (inactive),0.373,-0.238,0.412,0.0988
CC(C)(C)OC(=O)CC[C@]1(C(=O)N2CCOCC2)N=C(c2ccc(OCCCO)cc2)O[C@H]1c1ccccc1,0.587,0.0164 (inactive),-0.988 (inactive),-0.439 (inactive),2.52,0.961 (inactive),0.0038,1.26,0.348,-0.0656
C=CCNC(=O)[C@H]1[C@@H]2C(=O)O[C@@H](c3ccccc3)[C@@H](c3ccccc3)N2[C@@H](c2ccccc2OCCO)[C@]12C(=O)N(C(=O)OCCOC)c1ccc(C#CC3=CCCCC3)cc12,1.55,1.85 (inactive),-1.02 (inactive),4.29 (inactive),2.38,1.23 (inactive),0.304,0.843,1.05,0.34
C=CCN1C(=O)[C@]2(CC=C)N=C(c3ccc(OCCCO)cc3)O[C@@H]2c2ccccc21,1.45,-1.76 (inactive),-2.79 (inactive),0.164 (inactive),3.13,1.02 (inactive),0.266,1.33,1.08,0.038
Cc1ccc(S[C@]2(C(=O)NCC(C)C)CC(=O)N(Cc3ccccc3Cl)[C@@H]2c2ccc(CO)cc2I)cc1,0.939,-1.38 (inactive),-1.87 (inactive),0.0522 (inactive),1.8,-0.712 (inactive),0.225,-1.08,-0.309,-0.304
COCCOC(=O)N1C(=O)[C@@]2(c3cc(C#Cc4ccc(OC)cc4)ccc31)[C@H](C(=O)N1CCN(c3ncccn3)CC1)[C@H]1C(=O)O[C@H](c3ccccc3)[C@H](c3ccccc3)N1[C@@H]2c1ccccc1OCCO,1.45,3.33 (inactive),2.27 (inactive),7.9 (inactive),2.17,-0.332 (inactive),-0.0917,0.735,0.605,-0.0382
C=CCOC(=O)[C@@H]1[C@H]2C(=O)O[C@H](c3ccccc3)[C@H](c3ccccc3)N2[C@H](c2ccc(OCCOC(=O)[C@H]3C[C@H]4C(=O)N[C@@H](CCCCN(C)C)C(=O)N4[C@H]3c3cccc(OCCO)c3)cc2)[C@@]12C(=O)Nc1ccc(I)cc12,1.56,0.95 (inactive),0.688 (inactive),3.87 (inactive),2.81,0.0565 (inactive),-0.0216,1.03,1.08,-0.105
COc1ccc([Si](C)(C)[C@H]2[C@H](CC(=O)N3Cc4ccccc4C[C@H]3CO)O[C@@]3(C(=O)N(Cc4cccc(N5CCCCC5=O)c4)c4ccccc43)[C@@H]2C)cc1,1.29,-2.19 (inactive),0.522 (inactive),0.925 (inactive),1.79,-0.0352 (inactive),0.02,1.02,1.09,-0.0471
COc1cc(CO)cc(I)c1O[C@H]1C=C(C(=O)NCCO)C[C@@H](N(CC2CCCCC2)C(=O)c2ccc(C(F)(F)F)cc2)[C@@H]1O,1.23,0.0635 (inactive),-0.169 (inactive),-0.0789 (inactive),1.89,1.78 (inactive),-0.166,0.586,0.937,-0.0828
CCCC[C@@H]1C[C@H]1[C@@H](NC(=O)c1cccnc1)c1ccc(-c2ccccc2)cc1,-0.537,-1.27 (inactive),-15.7 (active),-2.6 (inactive),-0.795,-0.919 (inactive),0.009,1.01,-0.476,-0.345
O=C1O[C@@H](c2ccccc2)[C@@H](c2ccccc2)N2[C@@H](c3ccccc3OCCO)[C@]3(C(=O)Nc4ccc(C#CC5=CCCCC5)cc43)[C@@H](C(=O)NC[C@H](O)c3ccccc3)[C@H]12,1.55,1.03 (inactive),0.112 (inactive),3.61 (inactive),2.38,1.38 (inactive),-0.273,0.988,1.11,-0.0371
Cc1ccc(F)cc1S(=O)(=O)N[C@@H]1CCN(Cc2ccc(OC(C)C)cc2)C1,-0.43,-1.01 (inactive),-14.4 (active),-0.839 (inactive),-0.526,-19.6 (active),-0.218,0.313,-0.877,-0.273
Cc1ccc(F)cc1S(=O)(=O)N[C@@H]1CCN(Cc2ccc(Oc3ccccc3)cc2)C1,-0.434,-21.2 (active),-21.4 (active),-3.22 (inactive),-0.367,-14.1 (active),-0.0073,0.966,0.551,-0.0953
COc1ccc(C(O)C2C=CC3C(=O)N(c4ccccc4)C(=O)C3N2Nc2ccc(C#N)cc2)c2ccccc12 (stereo not given),1.35,-1.89 (inactive),2.35 (inactive),0.906 (inactive),3.38,-0.945 (inactive),0.397,0.238,1.08,-0.0424
CC(C)(C)OC(=O)CC[C@]1(C(=O)NCCN2CCOCC2)N=C(c2ccc(OCCCO)cc2)O[C@H]1c1ccccc1,1.55,0.681 (inactive),0.0586 (inactive),-0.23 (inactive),3.23,0.437 (inactive),-0.007,-0.316,-0.532,0.34
CCOC(=O)C1=CC[C@@H](c2ccccc2C(F)(F)F)N(S(=O)(=O)c2ccc(C)cc2)C1,1.5,-2.43 (inactive),-0.598 (inactive),0.105 (inactive),2.63,-0.607 (inactive),0.495,0.03,1.04,0.678
COc1ccc([Si](C)(C)[C@@H]2[C@@H](CCO)O[C@]3(C(=O)N(Cc4cccc(N5C(=O)c6ccccc6Oc6ccccc65)c4)c4ccccc43)[C@H]2C)cc1,1.17,2.79 (inactive),-0.483 (inactive),36.9 (active),1.46,1.21 (inactive),-0.0666,-0.224,0.0578,-0.281
O=C1O[C@@H](c2ccccc2)[C@@H](c2ccccc2)N2[C@@H](c3ccccc3OCCO)[C@]3(C(=O)Nc4ccccc43)[C@@H](C(=O)NC[C@H](O)c3ccccc3)[C@H]12,1.4,2.62 (inactive),1.68 (inactive),5.71 (inactive),2.69,-0.467 (inactive),-0.139,-0.84,-0.359,-0.207
